Test results reported in PubChem BioAssay AID1159580 (chemical genetic matrix, 2015).
In all, about 5,500 compounds went through this assay and about 2,000 (36%) were called active. About 18% were inconclusive and are not listed. Cut-off read from the data, not from the text of the source: active = normalized growth mostly below about 0.91 (no sharp cut-off); inconclusive = no clear call, values can overlap the other calls; inactive = mostly above about 0.92. This is one part of the list.

Test: chemical genetic growth profiling, strain panel (AID 1159580);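 note: tested at 20 µM; growth read once vehicle control cultures reached saturation at 30 °C; 1 = growth at the plate median or of vehicle wells; lower values mean less growth of the strain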
Details: growth OD

Measured: normalized growth

O=C(Oc1cc(OC(=O)c2ccccc2)c2c(c1)O[C@H](c1ccc(OC(=O)c3ccccc3)c(OC(=O)c3ccccc3)c1)[C@@H](OC(=O)c1ccccc1)C2)c1ccccc1
inactive: S. cerevisiae deletion strains, locus YAL021C, strain ccr4, active compounds read low 1.01 | S. cerevisiae deletion strains, locus YAL026C, strain drs2, active compounds read low 0.998 | S. cerevisiae deletion strains, locus YAL030W, strain snc1, active compounds read low 0.991 | S. cerevisiae deletion strains, locus YBL061C, strain skt5, active compounds read low 0.99 | S. cerevisiae deletion strains, locus YBR009C, strain hhf1, active compounds read low 0.982 | S. cerevisiae deletion strains, locus YBR021W, strain FUR4, active compounds read low 1.07 | S. cerevisiae deletion strains, locus YBR023C, strain chs3, active compounds read low 0.999 | S. cerevisiae deletion strains, locus YBR171W, strain sec66, active compounds read low 0.997 | S. cerevisiae deletion strains, locus YBR229C, strain ROT2, active compounds read low 1.04 | S. cerevisiae deletion strains, locus YBR231C, strain swc5, active compounds read low 0.99 | S. cerevisiae deletion strains, locus YBR279W, strain paf1, active compounds read low 1 | S. cerevisiae deletion strains, locus YCL011C, strain gbp2, active compounds read low 0.987 | S. cerevisiae deletion strains, locus YCL016C, strain dcc1, active compounds read low 0.994 | S. cerevisiae deletion strains, locus YCL029C, strain bik1, active compounds read low 1.05 | S. cerevisiae deletion strains, locus YCL061C, strain MRC1, active compounds read low 0.999 | S. cerevisiae deletion strains, locus YCL069W, strain vba3, active compounds read low 1 | S. cerevisiae deletion strains, locus YCR088W, strain abp1, active compounds read low 0.993 | S. cerevisiae deletion strains, locus YDL005C, strain med2, active compounds read low 0.991 | S. cerevisiae deletion strains, locus YDL035C, strain GPR1, active compounds read low 1.04 | S. cerevisiae deletion strains, locus YDL040C, strain nat1, active compounds read low 0.991 | S. cerevisiae deletion strains, locus YDL074C, strain BRE1, active compounds read low 1.14 | S. cerevisiae deletion strains, locus YDL101C, strain DUN1, active compounds read low 1.05 | S. cerevisiae deletion strains, locus YDL185W, strain tfp1, active compounds read low 1.06 | S. cerevisiae deletion strains, locus YDL192W, strain arf1, active compounds read low 1.07 | S. cerevisiae deletion strains, locus YDR001C, strain nth1, active compounds read low 0.994 | S. cerevisiae deletion strains, locus YDR069C, strain doa4, active compounds read low 0.986 | S. cerevisiae deletion strains, locus YDR101C, strain arx1, active compounds read low 1.03 | S. cerevisiae deletion strains, locus YDR137W, strain rgp1, active compounds read low 1.03 | S. cerevisiae deletion strains, locus YDR159W, strain sac3, active compounds read low 0.999 | S. cerevisiae deletion strains, locus YDR162C, strain NBP2, active compounds read low 1.03 | S. cerevisiae deletion strains, locus YDR195W, strain ref2 0.953 | S. cerevisiae deletion strains, locus YDR297W, strain sur2, active compounds read low 1 | S. cerevisiae deletion strains, locus YDR318W, strain mcm21, active compounds read low 1.04 | S. cerevisiae deletion strains, locus YDR334W, strain swr1, active compounds read low 0.992 | S. cerevisiae deletion strains, locus YDR335W, strain msn5, active compounds read low 0.999 | S. cerevisiae deletion strains, locus YDR388W, active compounds read low 1.04 | S. cerevisiae deletion strains, locus YDR392W, strain spt3, active compounds read low 0.927 | S. cerevisiae deletion strains, locus YDR502C, strain sam2, active compounds read low 1.06 | S. cerevisiae deletion strains, locus YEL003W, strain gim4, active compounds read low 0.994 | S. cerevisiae deletion strains, locus YEL037C, strain rad23, active compounds read low 0.991 | S. cerevisiae deletion strains, locus YEL061C, strain CIN8 (second series), active compounds read low 0.999 | S. cerevisiae deletion strains, locus YEL061C, strain CIN8, active compounds read low 1.02 | S. cerevisiae deletion strains, locus YER015W, strain faa2, active compounds read low 0.987 | S. cerevisiae deletion strains, locus YER016W, strain bim1, active compounds read low 0.991 | S. cerevisiae deletion strains, locus YER110C, active compounds read low 1.06 | S. cerevisiae deletion strains, locus YER111C, strain swi4, active compounds read low 0.999 | S. cerevisiae deletion strains, locus YER155C, strain BEM2 (second series), active compounds read low 0.993 | S. cerevisiae deletion strains, locus YER155C, strain BEM2, active compounds read low 1.04 | S. cerevisiae deletion strains, locus YER167W, strain BCK2, active compounds read low 1.03 | S. cerevisiae deletion strains, locus YFR010W, strain ubp6, active compounds read low 0.993 | S. cerevisiae deletion strains, locus YGL078C, strain dbp3, active compounds read low 1.04 | S. cerevisiae deletion strains, locus YGL086W, strain mad1, active compounds read low 1.04 | S. cerevisiae deletion strains, locus YGL167C, strain pmr1, active compounds read low 0.993 | S. cerevisiae deletion strains, locus YGL173C, strain kem1, active compounds read low 0.998 | S. cerevisiae deletion strains, locus YGL227W, strain vid30, active compounds read low 0.982 | S. cerevisiae deletion strains, locus YGL240W, strain doc1, active compounds read low 0.977 | S. cerevisiae deletion strains, locus YGL248W, strain PDE1, active compounds read low 1.08 | S. cerevisiae deletion strains, locus YGL253W, strain hxk2, active compounds read low 1 | S. cerevisiae deletion strains, locus YGR135W, strain pre9, active compounds read low 1.09 | S. cerevisiae deletion strains, locus YGR252W, strain gcn5, active compounds read low 1.17 | S. cerevisiae deletion strains, locus YHR013C, strain ard1, active compounds read low 0.958 | S. cerevisiae deletion strains, locus YHR027C, strain rpn1, active compounds read low 1 | S. cerevisiae deletion strains, locus YHR079C, strain IRE1 (second series), active compounds read low 1.05 | S. cerevisiae deletion strains, locus YHR094C, strain hxt1, active compounds read low 1.03 | S. cerevisiae deletion strains, locus YHR129C, strain ARP1, active compounds read low 1.05 | S. cerevisiae deletion strains, locus YHR142W, strain chs7, active compounds read low 1.03 | S. cerevisiae deletion strains, locus YHR200W, strain rpn10, active compounds read low 1.05 | S. cerevisiae deletion strains, locus YIL066C, strain RNR3, active compounds read low 1.05 | S. cerevisiae deletion strains, locus YIL073C, strain SPO22, active compounds read low 1.16 | S. cerevisiae deletion strains, locus YIL125W, strain kgd1, active compounds read low 1.02 | S. cerevisiae deletion strains, locus YIR030C, strain dcg1, active compounds read low 1.03 | S. cerevisiae deletion strains, locus YJL092W, strain hpr5, active compounds read low 0.993 | S. cerevisiae deletion strains, locus YJL095W, strain BCK1 (second series), active compounds read low 0.998 | S. cerevisiae deletion strains, locus YJL095W, strain BCK1, active compounds read low 1.12 | S. cerevisiae deletion strains, locus YJL115W, strain asf1, active compounds read low 0.984 | S. cerevisiae deletion strains, locus YJL129C, strain trk1, active compounds read low 0.999 | S. cerevisiae deletion strains, locus YJL134W, strain LCB3, active compounds read low 1.03 | S. cerevisiae deletion strains, locus YJL154C, strain vps35, active compounds read low 0.997 | S. cerevisiae deletion strains, locus YJL164C, strain tpk1, active compounds read low 0.974 | S. cerevisiae deletion strains, locus YJL166W, strain qcr8, active compounds read low 0.986 | S. cerevisiae deletion strains, locus YJL168C, strain set2, active compounds read low 1.06 | S. cerevisiae deletion strains, locus YJL187C, strain SWE1 (second series), active compounds read low 1.07 | S. cerevisiae deletion strains, locus YJL187C, strain SWE1, active compounds read low 1 | S. cerevisiae deletion strains, locus YJR075W, strain HOC1, active compounds read low 1.05 | S. cerevisiae deletion strains, locus YKL009W, strain mrt4, active compounds read low 1.05 | S. cerevisiae deletion strains, locus YKL068W, active compounds read low 1.02 | S. cerevisiae deletion strains, locus YKL085W, strain MDH1 (second series), active compounds read low 1.01 | S. cerevisiae deletion strains, locus YKL085W, strain MDH1, active compounds read low 1.01 | S. cerevisiae deletion strains, locus YKL160W, strain elf1, active compounds read low 1.01 | S. cerevisiae deletion strains, locus YKL190W, strain CNB1, active compounds read low 0.999 | S. cerevisiae deletion strains, locus YKR001C, strain vps1, active compounds read low 1.08 | S. cerevisiae deletion strains, locus YKR026C, strain gcn3, active compounds read low 0.968 | S. cerevisiae deletion strains, locus YKR091W, strain srl3, active compounds read low 0.996 | S. cerevisiae deletion strains, locus YLL001W, strain dnm1, active compounds read low 1.01 | S. cerevisiae deletion strains, locus YLL026W, active compounds read low 0.985 | S. cerevisiae deletion strains, locus YLL041C, strain sdh2, active compounds read low 1 | S. cerevisiae deletion strains, locus YLR027C, strain aat2, active compounds read low 0.995 | S. cerevisiae deletion strains, locus YLR039C, strain RIC1, active compounds read low 1.24 | S. cerevisiae deletion strains, locus YLR058C, strain SHM2, active compounds read low 1.04 | S. cerevisiae deletion strains, locus YLR102C, strain apc9, active compounds read low 1.03 | S. cerevisiae deletion strains, locus YLR221C, strain rsa3, active compounds read low 1 | S. cerevisiae deletion strains, locus YLR258W, strain gsy2, active compounds read low 0.993 | S. cerevisiae deletion strains, locus YLR262C, strain YPT6 (second series), active compounds read low 0.993 | S. cerevisiae deletion strains, locus YLR268W, strain sec22, active compounds read low 1.04 | S. cerevisiae deletion strains, locus YLR320W, strain mms22, active compounds read low 0.975 | S. cerevisiae deletion strains, locus YLR330W, strain CHS5, active compounds read low 1.04 | S. cerevisiae deletion strains, locus YLR342W, strain FKS1 (second series), active compounds read low 1.06 | S. cerevisiae deletion strains, locus YLR342W, strain FKS1, active compounds read low 0.989 | S. cerevisiae deletion strains, locus YLR357W, strain rsc2, active compounds read low 0.979 | S. cerevisiae deletion strains, locus YLR370C, strain arc18, active compounds read low 0.999 | S. cerevisiae deletion strains, locus YLR371W, strain rom2, active compounds read low 1.08 | S. cerevisiae deletion strains, locus YLR384C, strain iki3, active compounds read low 1.01 | S. cerevisiae deletion strains, locus YLR418C, strain cdc73, active compounds read low 1.15 | S. cerevisiae deletion strains, locus YML016C, strain PPZ1, active compounds read low 1.02 | S. cerevisiae deletion strains, locus YML032C, strain rad52, active compounds read low 1.04 | S. cerevisiae deletion strains, locus YML120C, strain ndi1, active compounds read low 1.01 | S. cerevisiae deletion strains, locus YML124C, strain tub3, active compounds read low 1.03 | S. cerevisiae deletion strains, locus YMR058W, strain fet3, active compounds read low 0.999 | S. cerevisiae deletion strains, locus YMR078C, strain ctf18, active compounds read low 1.04 | S. cerevisiae deletion strains, locus YMR125W, strain sto1, active compounds read low 0.978 | S. cerevisiae deletion strains, locus YMR129W, active compounds read low 0.997 | S. cerevisiae deletion strains, locus YMR205C, strain PFK2, active compounds read low 0.973 | S. cerevisiae deletion strains, locus YMR223W, strain ubp8, active compounds read low 1.06 | S. cerevisiae deletion strains, locus YMR231W, strain pep5, active compounds read low 0.998 | S. cerevisiae deletion strains, locus YMR307W, strain GAS1, active compounds read low 1.16 | S. cerevisiae deletion strains, locus YNL067W, strain RPL9B, active compounds read low 0.984 | S. cerevisiae deletion strains, locus YNL071W, strain lat1, active compounds read low 1.01 | S. cerevisiae deletion strains, locus YNL128W, strain TEP1, active compounds read low 0.999 | S. cerevisiae deletion strains, locus YNL209W, strain ssb2, active compounds read low 1 | S. cerevisiae deletion strains, locus YNL233W, strain BNI4, active compounds read low 1.07 | S. cerevisiae deletion strains, locus YNL248C, strain rpa49, active compounds read low 1.01 | S. cerevisiae deletion strains, locus YNL250W, strain rad50, active compounds read low 1.05 | S. cerevisiae deletion strains, locus YNL271C, strain bni1, active compounds read low 1.03 | S. cerevisiae deletion strains, locus YNL298W, strain CLA4, active compounds read low 1.04 | S. cerevisiae deletion strains, locus YNL307C, strain MCK1, active compounds read low 1.06 | S. cerevisiae deletion strains, locus YNL322C, strain KRE1 (second series), active compounds read low 0.985 | S. cerevisiae deletion strains, locus YNR049C, strain mso1, active compounds read low 0.991 | S. cerevisiae deletion strains, locus YNR052C, strain pop2, active compounds read low 1.06 | S. cerevisiae deletion strains, locus YOL006C, strain TOP1, active compounds read low 1.32 | S. cerevisiae deletion strains, locus YOL012C, strain htz1 1.34 | S. cerevisiae deletion strains, locus YOL147C, strain pex11, active compounds read low 1.03 | S. cerevisiae deletion strains, locus YOR001W, strain rrp6, active compounds read low 0.994 | S. cerevisiae deletion strains, locus YOR061W, strain CKA2, active compounds read low 1.04 | S. cerevisiae deletion strains, locus YOR069W, strain VPS5, active compounds read low 1.03 | S. cerevisiae deletion strains, locus YOR070C, strain gyp1, active compounds read low 0.996 | S. cerevisiae deletion strains, locus YOR080W, strain dia2, active compounds read low 0.989 | S. cerevisiae deletion strains, locus YOR083W, strain WHI5, active compounds read low 1.02 | S. cerevisiae deletion strains, locus YOR106W, strain vam3, active compounds read low 1 | S. cerevisiae deletion strains, locus YOR136W, strain idh2, active compounds read low 1.04 | S. cerevisiae deletion strains, locus YOR144C, strain elg1, active compounds read low 1.04 | S. cerevisiae deletion strains, locus YOR184W, strain ser1, active compounds read low 1.05 | S. cerevisiae deletion strains, locus YOR265W, strain rbl2, active compounds read low 0.993 | S. cerevisiae deletion strains, locus YOR270C, strain vph1, active compounds read low 1.01 | S. cerevisiae deletion strains, locus YOR290C, strain snf2, active compounds read low 0.954 | S. cerevisiae deletion strains, locus YOR316C, strain cot1, active compounds read low 1.05 | S. cerevisiae deletion strains, locus YPL051W, strain arl3, active compounds read low 1 | S. cerevisiae deletion strains, locus YPL055C, strain LGE1, active compounds read low 1.07 | S. cerevisiae deletion strains, locus YPL078C, strain atp4, active compounds read low 1.01 | S. cerevisiae deletion strains, locus YPL106C, strain sse1, active compounds read low 0.975 | S. cerevisiae deletion strains, locus YPL240C, strain hsp82, active compounds read low 0.99 | S. cerevisiae deletion strains, locus YPR119W, strain clb2, active compounds read low 1.04 | S. cerevisiae deletion strains, locus YPR141C, strain kar3, active compounds read low 1.04 | S. cerevisiae deletion strains, locus YPR163C, strain tif3, active compounds read low 1.05 | S. cerevisiae deletion strains, locus YPR167C, strain met16, active compounds read low 1.07 | S. cerevisiae deletion strains, strain wtn01, active compounds read low 1.04 | S. cerevisiae strains, strain wild type, active compounds read low 1.04
